From PubChem BioAssay AID1745848 (National Center for Advancing Translational Sciences (NCATS), 2022)
Among all 2,100 compounds or so, about 940 (45%) were called active. Another 48% or so got no clear call; they are omitted. Calls come from the whole dose curve; as a rule, active = well fitted inhibition curve with a large enough effect; inconclusive = small, poorly fitted or top-dose-only effect; inactive = no such curve, though single readings can be large or run the other way. So high a share suggests a set chosen from earlier hits. The list shows a part of the results.

Assay: Confirmatory qHTS for Inhibitors of ATXN expression; note: nearly all actives have a fitted effect of over 65% in size
Conditions: ATXN2-luciferase reporter cells, luminescence, 24 h; series mostly up to 11.5 µM
Summary of the method: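 A titration, incubated 24 h with reporter cells expressing ATXN2-luciferase. Luminescence (SteadyGlo) gives ATXN2 expression, multiplexed GF-AFC fluorescence gives viability; normalised to DMSO and medium-only wells.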
Potency is the fitted concentration of half-maximal effect.

SMILES | Potency
CC(C)(C)c1ccc(OCCCC(=O)NNC(=O)c2ccccc2O)cc1 | 25.1 µM (active)
CCn1cc(C(=O)NCc2cccc(F)c2)c(=O)c2cc(F)c(N3CCN(C(=O)c4ccco4)CC3)cc21 | 15.8 µM (active)
O=C(/C=C/c1ccccc1)NC(=S)NNC(=O)c1cnccn1 | 7.94 µM (active)
COc1ccc(/C=N/Nc2cc(N3CCCC3)nc(N3CCCC3)n2)cc1 | 3.16 µM (active)
COc1ccc(/C=N/NC(=O)c2nc(-c3ccccc3)n(-c3ccccc3)n2)c(O)c1 | 3.98 µM (active)
O=C(N/N=C/c1cc(Br)ccc1O)c1ccncc1 | 0.794 µM (active)
CN1C(=O)/C(=C\c2ccccc2F)Sc2ccc(C(=O)NC3CCN(Cc4ccccc4)CC3)cc21 | 3.16 µM (active)
C/C(=N\NC(=O)c1cc(C2CC2)nc2ccccc12)c1ccc(O)cc1O | 3.55 µM (active)
Cc1ccc(N/C(N)=N/c2nc(C)cc(N3CCCCC3)n2)c(C)c1 | 3.98 µM (active)
CC(C)(C)c1ccc(Oc2ccc(N)cc2)cc1 | 2.24 µM (active)
c1ccc(CN=C(NCc2ccccc2)NCc2ccccc2)cc1 | 28.2 µM (active)
COc1ccc(-c2nn(-c3ccccc3)cc2C(=O)NC(=S)NNC(=O)c2ccncc2)cc1 | 15.8 µM (active)
O=C(Oc1c(CN2CCOCC2)cc(Cl)c2cccnc12)c1ccccc1 | 3.55 µM (active)
COc1ccc(OC)c(NC(=O)COC(=O)c2c3c(nc4ccccc24)CCCC3)c1 | 3.16 µM (active)
COc1ccc(C(=O)C=CNNC(=O)c2ccc(Cl)cc2)cc1 | 14.1 µM (active)
N#Cc1c(Oc2ccc3ccccc3c2)sc(C(=O)c2ccccc2)c1N | 14.1 µM (active)
Cc1cc(Oc2ccc(Cl)cc2)nc(-c2ccccn2)n1 | inactive
CC(=NNC(=O)c1ccncc1)c1ccc2ccccc2c1O | 1.12 µM (active)
CCOC(=O)C1CCN(c2ncnc3c2cnn3-c2ccc(Cl)cc2)CC1 | 1.26 µM (active)
CCOC(=O)C1CCN(c2cc3c(cc2NC(=O)c2ccccc2OCC)n(C)c(=O)n3C)CC1 | 28.2 µM (active)
COc1ccc(Nc2nc(N3CCCC3)c3ccccc3n2)cc1 | 15.8 µM (active)
OC[C@@H]1[C@@H](c2ccc(F)cc2)C(c2ccccc2)=NN1c1ccccc1 | inactive
CSc1nc(C)cc(OCC(=O)N/N=C/c2ccccc2O)n1 | 2 µM (active)

SMILES | Potency
Cc1c(C(=O)NCc2ccc(C(F)(F)F)cc2)sc(=O)n1Cc1cccc(F)c1 | inactive
O=C(N/N=C/c1cc([N+](=O)[O-])ccc1O)c1c[nH]c2ccccc12 | 17.8 µM (active)
N#C/C(=C\c1cccc([N+](=O)[O-])c1)C(=O)NCc1ccc(Cl)cc1 | 3.16 µM (active)
COc1cc([N+](=O)[O-])cc(/C=N/NC(=O)c2ccc(NC(=O)c3ccc(C)cc3)cc2)c1O | 1.41 µM (active)
Cc1ccc(CN2CCSc3ccc(C(=O)NC4CCN(Cc5ccccc5)CC4)cc32)cc1 | 3.16 µM (active)
O=C(CCc1ccccc1)NC(c1cccs1)c1cc(Cl)c2cccnc2c1O (configuration not stated) | 2.24 µM (active)
COc1cccc(C=NNC(=O)c2ccncc2)c1O | 15.8 µM (active)
CC(C)C[C@H](N)c1cn([C@@H](CCCCN)C(=O)N2CCNCC2)nn1 | inactive
CCCCOc1ccccc1NC(=O)Cn1c(-c2nonc2N)nc2ccccc21 | 3.98 µM (active)
CCCn1ncc(CN2CCC(C(=O)Nc3cccc(-c4cccc(F)c4)c3)CC2)c1C | 28.2 µM (active)
C=CCn1cnc2c(c1=O)c1nc3ccccc3nc1n2/N=C/c1cc(OC)c(OC)c(OC)c1 | 14.1 µM (active)
FC(F)(F)c1cc(-c2ccccn2)nc2cc(-c3ccccc3)nn12 | inactive
Cc1ccc2nc(NC(=O)CSCC(=O)OCC(=O)c3ccc(Br)cc3)sc2c1 | 3.55 µM (active)
Cc1cccc2c1-c1sc(C(=O)Nc3ccccc3N3CCN(C)CC3)cc1CO2 | 25.1 µM (active)
Nc1c(C(=O)NCc2ccc(F)cc2)c2nc3ccccc3nc2n1CCCN1CCOCC1 | 3.16 µM (active)
Cc1cc(NC(=O)/C=C/C(=O)N(c2ccccc2C)C(C(=O)NC2CCCC2)c2ccc(F)cc2)no1 (configuration not stated) | 3.55 µM (active)
COc1ccc(-c2nc(NC(=O)C3CC(=O)N(c4ccc5c(c4)OCCO5)C3)sc2C)cc1 (configuration not stated) | 8.91 µM (active)
CC(C)CCNC(=O)COc1cccc2c1OC(C)(C)C2 | inactive
CCc1ccc(N2CC(C(=O)N/N=C/c3cc([N+](=O)[O-])ccc3O)CC2=O)cc1 (configuration not stated) | 25.1 µM (active)
COc1ccc(CC(N)c2csc(NC(=O)c3ccccc3OC)n2)cc1 (configuration not stated) | inactive
CN(C)S(=O)(=O)c1cccc(N2C(=O)CC3(CCCCC3)CC2=O)c1 | inactive
CCCCCCc1cc2cc(S(=O)(=O)c3ccc(C)cc3)c(=O)oc2cc1O | inactive
Cc1ccc2[nH]c(O)c(N=NC(=O)C3CC3c3ccccc3)c2c1Br (configuration not stated) | inactive

SMILES | Potency
CC(=O)c1sc(NC(=O)c2cc(-c3ccccc3)nn2-c2ccccc2)nc1C | inactive
Cc1n(Cc2ccccc2)c2ccccc2[n+]1Cc1ccccc1 | inactive
O=C1N(c2ccccc2)C[C@@H]2C[C@@H](c3cc4ccccc4o3)N3CCC[C@@]123 | 0.316 µM (active)
CC(=O)N/N=C/c1cc(C(C)(C)C)cc(/C=N/NC(C)=O)c1O | 2.82 µM (active)
Cc1c(OCC(=O)NC2CC(C)(C)NC(C)(C)C2)ccc2c1oc(=O)c1ccccc12 | 2.82 µM (active)
O=[N+]([O-])c1c(Nc2ccccn2)cc(Cl)c2nonc12 | 7.94 µM (active)
Cc1c(N=C2N=C(NC(=O)Nc3ccc(Cl)cc3)c3ccccc32)c(=O)n(-c2ccccc2)n1C | inactive
COc1ccccc1N1C(=O)N(C(C)=O)C2C1Nc1ccccc1N2C (configuration not stated) | inactive
COc1cccc2c1C(=N)c1c(O)c3c(c(O)c1C2=O)CC(O)(C(C)=O)CC3OC1CC(N)C(O)C(C)O1 (configuration not stated) | 0.224 µM (active)
Cc1cccc(Nc2nc(N)nc(CCl)n2)c1C | inactive
CC(C)(O)C#Cc1ccc([C@@H]2C[C@H]3CN(c4ccccc4)C(=O)[C@]34CCCN24)s1 | 5.01 µM (active)
Cc1ccc(OCC(=O)N2CCN(c3nnc(-c4ccc(C)cc4)c4ccccc34)CC2)cc1 | 3.16 µM (active)
Cc1ccc(-n2c(-c3ccccc3)c[n+]3c2CCc2ccccc2-3)c(C)c1 | 0.794 µM (active)
NC(Cc1ccc(C(F)(F)F)cc1)c1csc(Nc2nccc(C(F)(F)F)n2)n1 (configuration not stated) | 3.55 µM (active)
CNC(=O)c1sc(N2N=C3/C(=C/c4ccccc4)CCCC3C2c2ccccc2)nc1C (configuration not stated) | 12.6 µM (active)
Cn1ncc2c(N3CCN(c4ccc(Cl)c(Cl)c4)CC3)ncnc21 | 1.58 µM (active)
O=C(N/N=C(\Cc1ncc[nH]1)c1ccccc1)c1cccnc1 | 3.16 µM (active)
COc1ccc2c(-c3ccc(S(N)(=O)=O)cc3)c(-c3ccc(S(C)(=O)=O)cc3)sc2c1 | 28.2 µM (active)
CCc1cc2c(N3CCN(c4nnc(CC)s4)CC3)ncnc2s1 | 3.55 µM (active)
CCc1nc2ccccc2c(C(=O)OCC(=O)Nc2ccc(NC(C)=O)cc2)c1C | inactive
C(=NN1CCCCCC1)c1ccc2ccccc2n1 | inactive
COc1ccccc1N1CCN(C(=O)c2cc3c(C)nc4ccccc4c3o2)CC1 | 3.55 µM (active)
O=C(N/N=C/c1ccccc1O)c1cccc(C(F)(F)F)c1 | 0.631 µM (active)

SMILES | Potency
CCN(CC)c1ccc(/C=N/NC(=O)c2cccc(S(=O)(=O)N3CCOCC3)c2)c(O)c1 | 0.891 µM (active)
CC(=O)N1CCN(c2ccc(Oc3ccc([N+](=O)[O-])c(C(F)(F)F)c3)cc2)CC1 | 11.2 µM (active)
COc1ccccc1N1CCN(c2ccnc3cc(Cl)ccc23)CC1 | 12.6 µM (active)
N#C/C(=C\c1ccc([N+](=O)[O-])o1)c1nc2ccccc2[nH]1 | 3.55 µM (active)
CC(=O)Nc1sc2c(c1-c1nc3ccccc3s1)CN(C(C)C)CC2 | 10 µM (active)
CCCCCc1ccc(OCCCC[n+]2cccc(C)c2)c(CCCCC)c1 | 14.1 µM (active)
COc1ccc(N2C3=C(CC4=C2CC(C)(C)CC4=O)C(=O)CC(C)(C)C3)cc1 | inactive
CCOC(=O)c1c2ccc(OCC(=O)N/N=C/c3ccc(C)cc3)cc2n2ccccc12 | 11.2 µM (active)
Cc1cc(C)n(-c2nc(NCCN(C)C)c3c4c(sc3n2)COC(C)(C)C4)n1 | 3.16 µM (active)
COc1ccc(Cn2c(O)c(/C=N/NC(=O)c3cccnc3)c3ccccc3c2=O)cc1 | 14.1 µM (active)
CN(C)CCNc1ccc2ncn3c4ccc(O)cc4c(=O)c1c23 | 1 µM (active)
CC(C)c1ccc2c(c1)C(N1CCNCC1)Cc1ccc(F)cc1S2 (configuration not stated) | 28.2 µM (active)
COc1cc(NS(=O)(=O)c2ccc(N/C=C(\C#N)c3nc4cc(Cl)ccc4o3)cc2)nc(OC)n1 | 3.98 µM (active)
COC(=O)C1=C(C)N(Cc2ccccc2)C(=NCCc2cccnc2)N[C@H]1c1ccc(Br)cc1 | 25.1 µM (active)
CC(=O)Nc1cccc(-c2ccnc3c2CC(C)(C(=O)Nc2ccc(Cl)cc2)O3)c1 (configuration not stated) | 10 µM (active)
CCOc1cc(CNCCO)cc(Br)c1OCc1ccccc1 | 12.6 µM (active)
CS(=O)(=O)Nc1ccccc1C(=O)Nc1cc(Cl)cc(Cl)c1 | 2.51 µM (active)
Clc1ccc(SCc2cc(N3CCOCC3)nc(-c3ccccn3)n2)cc1 | 5.01 µM (active)
COc1ccc(Nc2c3ccccc3nc3ccccc23)cc1 | 14.1 µM (active)
Cc1ccc2sc(N(CCCN(C)C)C(=O)c3ccc(S(=O)(=O)N4CCCCCC4)cc3)nc2c1C | 28.2 µM (active)
c1ccc(-c2nnc(-c3ccccn3)nc2NC2CCCCC2)cc1 | 1.12 µM (active)
Cc1cccc2sc(NNC(=O)c3ccc(S(=O)(=O)N4CC(C)CC(C)C4)cc3)nc12 (configuration not stated) | 2 µM (active)
COc1ccc(CNc2ncnc3c2[nH]c2ccccc23)cc1 | 8.91 µM (active)
